Bioassay records as filed in PubChem.
D2 PAM-1: human D2 receptor positive allosteric modulation; P14416; potentiation, % (test concentration not listed); 360,000 tested, 0.23% active; DiscoveRx D2 beta-arrestin cells, luminescence, 90 min; 100% = 57 uM dopamine signal; in the data active = potentiation above about 50%; inconclusive = mostly about 30% to 49%
Target sequence (P14416 whole entry, looked up): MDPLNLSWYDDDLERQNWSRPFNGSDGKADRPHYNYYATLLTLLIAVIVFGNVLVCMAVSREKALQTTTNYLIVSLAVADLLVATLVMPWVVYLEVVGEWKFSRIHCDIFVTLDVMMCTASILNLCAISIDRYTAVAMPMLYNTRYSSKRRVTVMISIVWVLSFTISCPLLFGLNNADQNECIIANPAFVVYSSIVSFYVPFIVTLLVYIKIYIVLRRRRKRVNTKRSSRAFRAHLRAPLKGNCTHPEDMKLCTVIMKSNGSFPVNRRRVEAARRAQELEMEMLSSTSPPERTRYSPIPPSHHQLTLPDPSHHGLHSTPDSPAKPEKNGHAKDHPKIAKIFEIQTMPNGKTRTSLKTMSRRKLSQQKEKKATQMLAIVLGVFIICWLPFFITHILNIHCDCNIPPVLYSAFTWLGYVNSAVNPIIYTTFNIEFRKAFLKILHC
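PathHunter D2 cells, attached overnight at 37 deg C, received compound in DMSO plus dopamine at EC20 (50 nM final) for 90 min at 37 deg C. Beta-arrestin recruitment was read as luminescence after 1 h with detection reagent at ambient temperature.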
D2 ag-1: activates the human D2 dopamine receptor | P14416 | DiscoveRx PathHunter D2 beta-arrestin, luminescence, 90 min; 100% = 57 uM dopamine signal | 360,000 tested, 0.084% active | activation, % (concentration not given with the values); in the data active = activation above about 40%; inconclusive = between about 15% and that limit
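DiscoveRx PathHunter D2 beta-arrestin cells (2,100/well) attached overnight, then compound-stimulated 90 min at 37 C in HBSS/10 mM HEPES/0.1% Tween-20 buffer; beta-galactosidase complementation read by luminescence after 1 h at ambient temperature. Dopamine 57 uM final (EC100) as control.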
D2 ag-2: activates the human D2 dopamine receptor | HEK293 T-REx D2 cells, calcium flux agonist mode | activation, % at 2 µM | 340,000 tested, 0.53% active;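 active = activation over 3 SD above normal in the single-dose calcium agonist read, cut at about 30% in these data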; note: 0% is about no effect
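HEK293 Trex D2 cells, tetracycline-induced, o/n 30 C 5% CO2; no-wash Ca dye, RT 30–90 min; 10-cycle baseline, 23 nl cpd added, kinetic Ca read 180 s; agonist hits = positive Ca response.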
D2 antagonist: antagonizes the human D2 dopamine receptor. 340,000 tested, 2% active. inhibition, % at 10 µM. AID 485344. HEK293 TREx D2 cells, calcium flux, dopamine EC80. P14416; in the data active = inhibition above about 30%; inactive = below that, where a call was filed; note: 0% is about no effect
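Calcium flux kinetic readout in an inducible HEK293 TREx D2 line plated overnight at 30 C. After 180 s compound exposure, an EC80 dopamine challenge follows with another 180 s kinetic read to detect antagonism.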
D2 PAM-2: positive allosteric modulators of human D2 dopamine receptor; HEK293 T-REx D2, calcium flux, EC20 dopamine potentiation; potentiation, % at 10 µM; 340,000 tested, 0.34% active; AID 485347;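 active = potentiation over 3 SD above the plate norm, cut at about 30% in these data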; note: 0% is about no effect
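Using a no-wash calcium dye in inducible, force-coupled HEK293 Trex cells expressing D2, we tracked fluorescence each second for 180 s after compound, then for 180 s after EC20 dopamine to detect augmented signalling.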
* marks the source's active call; other numbers are inactive results; ? = inconclusive; . = no result given. Shown are actives, neighbours in structure and some others; about 2.4% of the full set was active somewhere.

SMILES	D2 PAM-1	D2 ag-1	D2 ag-2	D2 antagonist	D2 PAM-2
CSC1=NSC2=NC(=O)/C(=C/c3coc4ccccc4c3=O)C(=N)N12	-6.5	0.7	55.2*	-13.2	12.5
COc1ccc(C2(c3ccc(OC)cc3)NC(=O)N(CC(=O)NCC(C)c3ccccc3)C2=O)cc1 (stereo not drawn)	2.7	-1.9	5.3	67.8*	-4.1
O=C(CSCc1ccc(Cl)cc1Cl)Nc1ccc(O)cc1C(=O)O	59.1*	11.5	2.6	20.8	2.8
Cc1cccc(NC(c2cccc(Cl)c2)c2ccc3cccnc3c2O)n1 (stereo not drawn)	.	.	0.9	.	-3.6
CCCC(=O)Nc1ccc(N2CCCCC2)cc1	-2.9	-3.1	-0.8	6.0	-9.3
CSc1ccccc1NC(=O)c1ccc(CN2CCOCC2)cc1	-11.1	-1.4	-0.6	4.4	-3.9
Cn1c(=O)oc2cc(S(=O)(=O)N3CCC4(CC3)OCCO4)ccc21	2.1	0.4	1.8	3.6	-1.1
C=CCc1cc(Cl)ccc1OCCNCCCOC	-15.6	-1.3	1.4	37.1*	-33.5
O=C(COC(=O)/C=C/c1cccc(F)c1)NC1CC1	-18.8	-1.8	.	.	.
Cc1ccc(S(=O)(=O)N(C)Cc2ccccc2)cc1C(=O)N1CCCCC1	-15.5	-3.6	0.9	-11.2	-2.5
COc1cc2c(cc1OC)C(c1cc3ccc(C)cc3[nH]c1=O)N(C(=O)c1ccco1)CC2 (stereo not drawn)	-4.6	-1.0	3.2	11.2	8.9
O=C(O)c1ccccc1C(=O)NC1Cc2ccccc2C1	3.6	1.1	35.5*	6.4	-11.5
Cc1onc(-c2ccccc2)c1C(=O)NNC(=O)c1ccccc1	0.0	-5.6	-0.5	1.8	14.0
Cc1nnc2c(N3CCN(c4ccccc4)CC3)nc3ccc(C(=O)c4ccccc4)cc3n12	.	.	0.8	.	-1.6
CCCNC(=O)Cn1c(=O)n(CC(=O)N2CCCCC2)c(=O)c2sccc21	-27.8	-14.7	1.1	-10.5	5.5
Cc1cc(C(=O)NCc2ccccc2C)c2c(C)nn(-c3cccc(F)c3)c2n1	.	.	0.4	.	-9.4
COc1ccccc1N(C(=O)CNC(=O)c1ccco1)C(C(=O)NC1CCCCC1)c1ccncc1 (stereo not drawn)	1.8	-1.0	0.3	-1.1	-0.2
COC(=O)c1cc(C(=O)OCC(=O)NNC(=O)c2cccs2)cc([N+](=O)[O-])c1	71.0*	8.1	0.1	-5.8	-10.3
Cc1cccc(C)c1OCC(=O)OCC(=O)c1ccc2c(c1)NC(=O)CO2	6.1	-1.4	0.7	30.2*	-5.4
COC(=O)c1ccc(NC(=O)CN2CCN(CCO)CC2)cc1	-1.3	-0.1	-0.4	33.2*	-10.9
COCCn1c(SCC(=O)NCc2ccc3c(c2)OCO3)nnc1C(C)C	-3.2	-1.6	1.0	-18.1	-0.2
c1ccc(-c2ncc(CSc3nncn3-c3ccccc3)s2)cc1	-20.1	-3.8	.	.	.
Cc1nc(N2CCOCC2)c2c(C(=O)N(C)c3ccccc3)c(C)oc2n1	.	.	-0.4	.	-3.4
CC(=O)Nc1ccc(S(=O)(=O)N2CCCN(S(=O)(=O)c3ccc(C)cc3)CC2)cc1	-2.3	1.2	0.1	30.7*	-1.3
O=C(NCc1nc(-c2ccc(Cl)cc2)no1)c1ccco1	-0.7	0.3	0.1	34.1*	12.4
SMILES	D2 PAM-1	D2 ag-1	D2 ag-2	D2 antagonist	D2 PAM-2
Cc1ccc(S(=O)(=O)Nc2nc3c(s2)C(=O)CC(C)(C)C3)cc1	-0.9	-4.6	-0.5	-11.8	-3.6
COc1cc(NC(=O)c2cccc3c(-c4cccnc4)coc23)cc(OC)c1OC	8.9	43.5*	.	.	.
Cc1cccc(OCc2nnc(SCC(=O)N3CC(=O)Nc4ccccc43)o2)c1	-0.6	-1.5	-0.7	0.7	2.4
Cc1ccc[n+](CC(=O)Nc2cccc([N+](=O)[O-])c2)c1	-14.1	-8.8	-0.8	31.6*	-27.4
CCOC(=O)C1CCN(C(=O)CN(c2ccc(Cl)c(C(F)(F)F)c2)S(C)(=O)=O)CC1	-15.5	-3.1	0.1	-3.5	15.3
OCCNCCOCCOc1ccccc1-c1ccccc1	-35.3	-4.0	28.1	33.1*	-23.6
N#Cc1c2c(c(Nc3ccc(O)cc3)n3c1nc1ccccc13)CCC2	67.9*	?	-0.9	13.8	16.9
Clc1c(Cl)c(Cl)c2n[nH]nc2c1Cl	-4.9	-4.7	4.8	38.1*	0.5
CCOC(=O)C1=C(C)N=c2s/c(=C3/C(=O)Nc4ccccc43)c(=O)n2C1c1ccc(C)cc1 (stereo not drawn)	-17.7	-4.6	-0.9	-5.5	2.8
FC(F)(F)c1cccc(CN2CCC(c3cc(-c4cccs4)n[nH]3)CC2)c1	-16.1	3.0	0.1	83.9*	-33.0
CCN(CC)S(=O)(=O)c1ccc(-n2cnc3cc(C)c(C)cc32)nc1	-9.9	-0.7	0.6	-10.1	37.8*
O=C(Nc1cccc(F)c1)NC1CCN(Cc2ccccc2)CC1	-17.7	-2.6	0.4	88.6*	-29.4
COc1ccc(C(=O)COc2nc(C)cc(C)c2C#N)cc1	-3.9	-3.6	0.4	34.9*	0.1
Cc1[nH]c(=O)c(C#N)cc1-c1csc(-c2ccccc2)n1	-23.8	-1.8	0.8	38.7*	-3.7
CCCC(O)c1nc2ccccc2n1CCCCOc1ccc(OC)cc1 (stereo not drawn)	.	.	.	.	0.9
COc1ccc(C2C(C(=O)NCc3ccco3)CCC(=O)N2c2ccc(OC)cc2)cc1 (stereo not drawn)	-12.1	-1.1	-0.1	38.3*	3.3
Cc1cc(OCC(=O)O/N=C(\N)c2ccccc2)ccc1Br	0.4	7.3	30.2*	1.5	-10.7
CC(C)(C)c1ccc(C(=O)NC(=S)NNC(=O)c2cccs2)cc1	-11.5	-1.7	51.0*	56.4*	-13.0
Cn1c(=O)c2c(nc(NCc3ccco3)n2C/C=C/c2ccccc2)n(C)c1=O	63.9*	11.5	-1.0	-3.6	10.0
O=C(Oc1ccc(Br)cc1C(=S)N1CCOCC1)c1ccc([N+](=O)[O-])cc1[N+](=O)[O-]	56.3*	?	1.1	-3.7	37.5*
CCOc1ccc(-c2c(C(=O)N/N=C/c3ccc(C)o3)nnn2-c2nonc2N)cc1	-1.0	-4.2	0.2	8.5	-5.0
COc1cccc(NC(=O)/C=C/c2ccc([N+](=O)[O-])cc2)c1	-1.3	0.7	-0.9	44.6*	-19.6
CC1CCN(CCCCOc2ccc([N+](=O)[O-])cc2)CC1	-16.3	-1.0	-0.4	2.4	-19.3
COc1cccc2sc(NC(=O)c3ccc(S(=O)(=O)N4CCC(C)CC4)cc3)nc12	.	.	-1.2	.	-4.2
COc1cc(N)c(Cl)cc1C(=O)N[C@H]1CCN(CCCOc2ccc(F)cc2)C[C@H]1OC	-23.7	-3.9	0.9	-15.1	-13.0
CCCNC(=O)CC(NS(=O)(=O)c1ccc(OC)cc1)c1ccco1 (stereo not drawn)	3.6	4.2	0.0	-11.4	34.9*
O=C(N1CCOCC1)n1cnc2ccccc21	1.9	-3.4	-2.1	-6.4	51.4*
